The supplement of paper PMC12669032
Several values for one entry are separate records, joined by “and”; a condition that tells them apart may be missing. Equal entries are not always repeated. A number with no mark means an inactive call.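 How the source made its calls: active = AUC reduced over 20% with Padj below 0.05 in at least 2 of 3 replicates; inactive = otherwise.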

Experiments:
Roseburia intestinalis = assay: growth AUC relative to DMSO control (median of replicates) (fraction); higher = more growth (less inhibition), active = hit call of the paper; conditions: 20 µM; 24 h
Procedure, shortened: (§1)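 Gut bacterial monocultures in mGAM were treated with 20 µM compound (1% DMSO) and grown anaerobically at 37 °C in round-bottom 96-well plates from OD600 0.05. OD600 was read hourly for 24 h, with the minimum OD set to 0. Area under the growth curve was normalised to the plate median of solvent-only wells, or to row and column medians on the industrial chemical plate. Each value is the median of three biological replicates, each grown on a separate day.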

Streptococcus salivarius = assay: as above; conditions: 20 µM; 24 h
Procedure, shortened: as §1

With `CC1(C)CCC(Cc2ccc(Cl)cc2)C1(O)Cn1cncn1` (configuration not stated) the “growth AUC” value (Roseburia intestinalis) was 0.943 and the “growth AUC” value (Streptococcus salivarius) was 1.
With `O=C(O)COc1nc(Cl)c(Cl)cc1Cl` the “growth AUC” value (Roseburia intestinalis) was 1.01 and the “growth AUC” value (Streptococcus salivarius) was 1.01.
In the case of `Nc1ncn[nH]1`, the “growth AUC” value (Roseburia intestinalis) is reported as 0.985 and the “growth AUC” value (Streptococcus salivarius) is reported as 0.997.
`CCCCOC(=O)[C@@H](C)Oc1ccc(Oc2ccc(C#N)cc2F)cc1` was tested, and the “growth AUC” value (Roseburia intestinalis) was 0.997 and the “growth AUC” value (Streptococcus salivarius) was 0.954.
For `COC(=O)Nc1cccc(OC(=O)Nc2cccc(C)c2)c1`, the “growth AUC” value (Roseburia intestinalis) was 0.936 and the “growth AUC” value (Streptococcus salivarius) was 0.996.
In the case of `CNC(=O)Oc1ccccc1C(C)C`, the “growth AUC” value (Roseburia intestinalis) is reported as 1.06 and the “growth AUC” value (Streptococcus salivarius) is reported as 1.04.
In the case of `COC(=O)c1ccccc1S(=O)(=O)NC(=O)Nc1nc(C)cc(C)n1`, the “growth AUC” value (Roseburia intestinalis) is reported as 0.944 and the “growth AUC” value (Streptococcus salivarius) is reported as 0.982.
In the case of `C=CCOC(Cn1ccnc1)c1ccc(Cl)cc1Cl.O=S(=O)(O)O` (configuration not stated), the “growth AUC” value (Roseburia intestinalis) is reported as 0.261 (active) and the “growth AUC” value (Streptococcus salivarius) is reported as 0.953.
With `O=C(Nc1ccccc1-c1ccc(Cl)cc1)c1cccnc1Cl` the “growth AUC” value (Roseburia intestinalis) was 1.01 and the “growth AUC” value (Streptococcus salivarius) was 1.01.
`CCOP(=S)(OCC)Oc1cnc2ccccc2n1` was tested, and the “growth AUC” value (Roseburia intestinalis) was 0.99 and the “growth AUC” value (Streptococcus salivarius) was 0.954.
In the case of `Nc1ccncc1`, the “growth AUC” value (Roseburia intestinalis) is reported as 0.981 and the “growth AUC” value (Streptococcus salivarius) is reported as 0.981.
For `CCOP(=S)(OCC)SCCS(=O)(=O)CC`, the “growth AUC” value (Roseburia intestinalis) was 0.971 and the “growth AUC” value (Streptococcus salivarius) was 0.994.
With `CC1(C)CN=C(NN=C(/C=C/c2ccc(C(F)(F)F)cc2)/C=C/c2ccc(C(F)(F)F)cc2)NC1` the “growth AUC” value (Roseburia intestinalis) was 0.391 (active) and the “growth AUC” value (Streptococcus salivarius) was 1.1.
With `COP(=O)(OC)O/C(C)=C/C(=O)N(C)C` the “growth AUC” value (Roseburia intestinalis) was 0.988 and the “growth AUC” value (Streptococcus salivarius) was 0.984.
For `CC(=NC#N)N(C)Cc1ccc(Cl)nc1`, the “growth AUC” value (Roseburia intestinalis) was 0.956 and 1.02 and the “growth AUC” value (Streptococcus salivarius) was 1.05 and 1.06.
With `CCOP(=S)(OCC)Oc1ccc2c(C)c(Cl)c(=O)oc2c1` the “growth AUC” value (Roseburia intestinalis) was 1.01 and the “growth AUC” value (Streptococcus salivarius) was 1.
For `CCc1ccc(C(=O)NN(C(=O)c2cc(C)cc(C)c2)C(C)(C)C)cc1`, the “growth AUC” value (Roseburia intestinalis) was 0.945 and the “growth AUC” value (Streptococcus salivarius) was 0.952.
`CCN(CC)C(=O)/C(Cl)=C(/C)OP(=O)(OC)OC` was tested, and the “growth AUC” value (Roseburia intestinalis) was 1.01 and the “growth AUC” value (Streptococcus salivarius) was 0.994.
`C[C@@H](Oc1ccc(Oc2nc3ccc(Cl)cc3o2)cc1)C(=O)O` was tested, and the “growth AUC” value (Roseburia intestinalis) was 1.04 and the “growth AUC” value (Streptococcus salivarius) was 0.925.
In the case of `CNC(=S)S`, the “growth AUC” value (Roseburia intestinalis) is reported as 1.1 and the “growth AUC” value (Streptococcus salivarius) is reported as 0.997.
In the case of `O=C(Nc1ccccc1)Nc1cnns1`, the “growth AUC” value (Roseburia intestinalis) is reported as 0.918 and the “growth AUC” value (Streptococcus salivarius) is reported as 0.891.
In the case of `Nc1nc(N)nc(Cl)n1`, the “growth AUC” value (Roseburia intestinalis) is reported as 1.05 and the “growth AUC” value (Streptococcus salivarius) is reported as 1.03.
With `COP(=S)(OC)Oc1ccc([N+](=O)[O-])c(C)c1` the “growth AUC” value (Roseburia intestinalis) was 0.949 and the “growth AUC” value (Streptococcus salivarius) was 0.991.
For `Oc1ccc(Cc2ccc(O)cc2)cc1`, the “growth AUC” value (Roseburia intestinalis) was 0.999 and the “growth AUC” value (Streptococcus salivarius) was 0.966.
With `CCOP(=S)(OCC)SCSP(=S)(OCC)OCC` the “growth AUC” value (Roseburia intestinalis) was 1.09 and the “growth AUC” value (Streptococcus salivarius) was 0.958.
In the case of `Cc1cnc(C2=NC(C)(C(C)C)C(=O)N2)c(C(=O)O)c1` (configuration not stated), the “growth AUC” value (Roseburia intestinalis) is reported as 0.997 and the “growth AUC” value (Streptococcus salivarius) is reported as 1.03.
For `Nc1c(Cl)cc([N+](=O)[O-])cc1Cl`, the “growth AUC” value (Roseburia intestinalis) was 0.925 and the “growth AUC” value (Streptococcus salivarius) was 0.956.
For `CCOP(=S)(OCC)Oc1cc(C)nc(C(C)C)n1`, the “growth AUC” value (Roseburia intestinalis) was 0.984 and the “growth AUC” value (Streptococcus salivarius) was 1.03.
For `O=[N+]([O-])c1ccc(Oc2ccc(Cl)cc2Cl)cc1`, the “growth AUC” value (Roseburia intestinalis) was 0.967 and the “growth AUC” value (Streptococcus salivarius) was 0.981.
With `O=C1CCc2cccc3c2N1CC3` the “growth AUC” value (Roseburia intestinalis) was 0.989 and the “growth AUC” value (Streptococcus salivarius) was 0.941.
With `CCOP(=S)(Oc1cnc(C(C)(C)C)nc1)OC(C)C` (configuration not stated) the “growth AUC” value (Roseburia intestinalis) was 1.01 and the “growth AUC” value (Streptococcus salivarius) was 0.994.
With `CO/N=C(/C1=NOCCO1)c1ccccc1Oc1ncnc(Oc2ccccc2Cl)c1F` the “growth AUC” value (Roseburia intestinalis) was 0.997 and the “growth AUC” value (Streptococcus salivarius) was 1.04.
For `COP(=O)(OC)SCn1c(=O)oc2cc(Cl)cnc21`, the “growth AUC” value (Roseburia intestinalis) was 1.06 and the “growth AUC” value (Streptococcus salivarius) was 0.978.
With `CCC(C)(C)c1ccc(O)cc1` the “growth AUC” value (Roseburia intestinalis) was 0.995 and the “growth AUC” value (Streptococcus salivarius) was 0.995.
For `COc1cc(OC)nc(NC(=O)NS(=O)(=O)c2cc(NC=O)ccc2C(=O)N(C)C)n1`, the “growth AUC” value (Roseburia intestinalis) was 1.04 and the “growth AUC” value (Streptococcus salivarius) was 1.03.
In the case of `CON(C)C(=O)Nc1ccc(Cl)c(Cl)c1`, the “growth AUC” value (Roseburia intestinalis) is reported as 0.925 and the “growth AUC” value (Streptococcus salivarius) is reported as 0.945.
For `COc1cc(OC)nc(Oc2cccc(Oc3nc(OC)cc(OC)n3)c2C(=O)[O-])n1.[Na+]`, the “growth AUC” value (Roseburia intestinalis) was 1.06 and the “growth AUC” value (Streptococcus salivarius) was 1.01.
`O=C1c2ccccc2C(=O)N1SC(Cl)(Cl)Cl` was tested, and the “growth AUC” value (Roseburia intestinalis) was 0.99 and the “growth AUC” value (Streptococcus salivarius) was 1.01.
In the case of `CC(C)(C)C(O)C(Oc1ccc(-c2ccccc2)cc1)n1cncn1` (mixture of isomers), the “growth AUC” value (Roseburia intestinalis) is reported as 1.02 and the “growth AUC” value (Streptococcus salivarius) is reported as 1.01.
In the case of `Cc1c(N)cccc1N`, the “growth AUC” value (Roseburia intestinalis) is reported as 0.997 and the “growth AUC” value (Streptococcus salivarius) is reported as 1.01.
In the case of `O=c1c2cc(F)ccc2nc(-n2cncn2)n1-c1ccc(Cl)cc1Cl`, the “growth AUC” value (Roseburia intestinalis) is reported as 0.975 and the “growth AUC” value (Streptococcus salivarius) is reported as 1.02.
